Compounds with a hit are over-represented: about 2.9% of the library has one in this group of screens.
PAFAH1B2 FP inh = inhibitors of human PAFAH1B2 | P68402 | recombinant PAFAH1B2, FP-rhodamine activity probe, fluorescence polarization | inhibition, % at 3.39 µM | 1.2% of 340,000 active | AID 492953;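 active = inhibition above the mean of all tested compounds plus 3 SD, cut at about 24% in these data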;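 note: 0% = enzyme with DMSO and 100% = wells lacking PAFAH1B2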
Target sequence (P68402 whole entry, looked up): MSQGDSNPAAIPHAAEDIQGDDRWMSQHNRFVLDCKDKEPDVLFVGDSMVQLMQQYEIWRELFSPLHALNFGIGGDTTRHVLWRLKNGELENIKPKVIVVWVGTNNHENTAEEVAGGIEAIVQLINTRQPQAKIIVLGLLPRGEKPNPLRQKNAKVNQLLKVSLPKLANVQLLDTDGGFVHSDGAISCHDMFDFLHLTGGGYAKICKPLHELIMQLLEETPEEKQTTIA
rCAG RNA binder = r(CAG) repeat RNA binding | TO-PRO-1 dye displacement fluorescence | inhibition, % at 3 µM | 1.3% of 370,000 active;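 active = inhibition above the plate cutoff, the mean of all test compounds on that plate plus 3 SD, cut at about 35% in these data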;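 note: 0% = DMSO alone and 100% = 100 µM mitoxantrone as full dye displacement; higher means more dye released from RNA so lower well fluorescence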
PAFAH2 inh = PAFAH2 (human) inhibition; inhibition, % at 3.39 µM; recombinant PAFAH2, FP-rhodamine activity probe, fluorescence polarization; Q99487; 0.99% of 340,000 active;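 active = inhibition above the mean over all tested compounds plus 3 SD, cut at about 30% in these data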;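 note: inhibitors block probe labeling of enzyme so polarization drops; 0% = enzyme with DMSO and 100% = wells lacking PAFAH2 protein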
PAFAH1B3 inh = PAFAH1B3 (human) inhibition | inhibition, % at 3.39 µM | recombinant PAFAH1B3, FP-rhodamine probe, fluorescence polarization | 0.28% of 340,000 active | Q15102;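 active = inhibition above the screen-wide average of all tested compounds plus 3 SD, cut at about 25% in these data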;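 note: 0% = enzyme with DMSO only and 100% = wells lacking PAFAH1B3 protein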
Target sequence (Q15102 whole entry, looked up): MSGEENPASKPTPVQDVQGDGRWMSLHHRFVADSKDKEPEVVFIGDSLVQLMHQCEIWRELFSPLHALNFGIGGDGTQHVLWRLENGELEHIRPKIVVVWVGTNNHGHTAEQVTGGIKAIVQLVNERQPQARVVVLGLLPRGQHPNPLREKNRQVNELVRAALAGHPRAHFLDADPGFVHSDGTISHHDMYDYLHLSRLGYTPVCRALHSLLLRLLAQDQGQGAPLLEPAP
EBNA-1 inh = blocks EBNA-1 binding to DNA. EBNA-1 DNA binding, fluorescence polarization. inhibition, % at 14.8 µM. 0.34% of 300,000 active. AID 1950; in the data active = inhibition above about 28%
ZTA counter = ZTA (EBV) inhibition in EBNA-1 counter-screen | P03206 | ZTA-DNA binding, fluorescence polarization | inhibition, % at 11 µM | 0.15% of 320,000 active; in the data active = inhibition above about 33%
PAFAH2 confirm = PAFAH2 (human) inhibition, confirmed | shares compounds with PAFAH2 inh | recombinant PAFAH2, FP-rhodamine activity probe, fluorescence polarization | inhibition, % at 3.39 µM | 65% of 2,300 active | AID 493030;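 active = mean inhibition over three repeats above a set limit taken from the earlier primary screen, cut at about 30% in these data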;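 note: inhibitor blocks binding of rhodamine activity probe so polarization falls; 0% = enzyme with DMSO and 100% = wells lacking PAFAH2 protein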
An asterisk follows results filed as active.

`O=C(O)c1cccc(NC(=O)c2ccc3c(c2)C(=O)N(c2ccccc2)C3=O)c1` gave PAFAH1B2 FP inh 1, rCAG RNA binder -1, PAFAH2 inh -5, PAFAH1B3 inh 9, EBNA-1 inh -2 and ZTA counter 2.
`CCN(CC)S(=O)(=O)c1cccc(NC(=O)COC(=O)/C=C/c2cccs2)c1` gave PAFAH1B2 FP inh 3, rCAG RNA binder 3, PAFAH2 inh 67*, PAFAH1B3 inh -5, EBNA-1 inh 9, ZTA counter 16 and PAFAH2 confirm 58*.
Cc1ccc(-c2nc3ccccc3c(=O)o2)cc1 was read as PAFAH1B2 FP inh -2, rCAG RNA binder 4, PAFAH2 inh 81*, PAFAH1B3 inh 4, EBNA-1 inh 0, ZTA counter 9 and PAFAH2 confirm 73*.
`CC1(C)CC(=O)C/C(=N/NC(=O)COc2ccc3ccccc3c2Br)C1` gave PAFAH1B2 FP inh 9, rCAG RNA binder 8, PAFAH2 inh 30*, PAFAH1B3 inh 4, EBNA-1 inh -12, ZTA counter -8 and PAFAH2 confirm 16.
For O=C(COC(=O)c1ccc(OC(F)F)cc1)NC(=O)NC1CCCC1 the results were PAFAH1B2 FP inh 3, rCAG RNA binder 0, PAFAH2 inh 12, PAFAH1B3 inh 2 and ZTA counter -2.
For Cc1cc(-c2n[nH]c(=S)n2N=Cc2ccc(O)cc2)n[nH]1 the results were rCAG RNA binder 2.
`O=C(CCS(=O)(=O)c1ccc(Cl)cc1)N1CCN(S(=O)(=O)c2cccs2)CC1` gave PAFAH1B2 FP inh 10, rCAG RNA binder -1, PAFAH2 inh 51*, PAFAH1B3 inh 18, EBNA-1 inh -22, ZTA counter -22 and PAFAH2 confirm 40*.
Screening COC(=O)c1ccc(Cn2ccc3ccc(-c4ccc5ccn(Cc6ccccc6)c5c4)cc32)cc1 returned rCAG RNA binder 13.
`O=C(COC(=O)c1ccc(F)c(S(=O)(=O)N2CCOCC2)c1)NCc1ccc(Cl)cc1` gave PAFAH1B2 FP inh 1, rCAG RNA binder -2, PAFAH2 inh 11 and PAFAH1B3 inh -3.
For CCN(CC)C(=O)c1ncn2c1C(=O)N[C@H](C)C2 the results were rCAG RNA binder -2.
For Cc1ccc(S(=O)(=O)N2CCCC(C(=O)NCCC(C)C)C2)cc1 (stereo unspecified) the results were PAFAH1B2 FP inh 4, rCAG RNA binder -5, PAFAH2 inh -1, PAFAH1B3 inh 3, EBNA-1 inh -2 and ZTA counter -4.
For O=C(COC(=O)c1cc2c(s1)CCCC2)Nc1ccc(Cl)cn1 the results were PAFAH1B2 FP inh -3, rCAG RNA binder 3, PAFAH2 inh 30*, PAFAH1B3 inh 2, EBNA-1 inh -11, ZTA counter 1 and PAFAH2 confirm 33*.
For N=C1C(c2nc(-c3ccc(Cl)cc3)cs2)=C(O)CN1CCCN1CCOCC1 the results were PAFAH1B2 FP inh 3, rCAG RNA binder 8, PAFAH2 inh 30*, PAFAH1B3 inh 5, EBNA-1 inh 13, ZTA counter 2 and PAFAH2 confirm 30*.
COc1ccc(-n2ncc(S(=O)(=O)c3ccccc3)c2-c2ccc(Cl)cc2)cc1 was read as PAFAH1B2 FP inh 3, rCAG RNA binder -1, PAFAH2 inh 0, PAFAH1B3 inh 2, EBNA-1 inh 3 and ZTA counter 3.
COc1ccc(C(=O)Nc2cc(Cl)ccc2OC(=O)c2ccc(OC)cc2)cc1 was read as PAFAH1B2 FP inh 0, PAFAH2 inh 45*, PAFAH1B3 inh 3, EBNA-1 inh -3, ZTA counter -1 and PAFAH2 confirm 35*.
For COc1ccccc1NC(=S)NCCSc1ccc(Cl)cc1 the results were PAFAH1B2 FP inh 7, rCAG RNA binder 2, PAFAH2 inh -2, PAFAH1B3 inh 15, EBNA-1 inh 7 and ZTA counter -3.
For CC(=O)Nc1ccc(C(=O)OCC(=O)NCc2cccs2)cc1 the results were PAFAH1B2 FP inh -6, rCAG RNA binder 1, PAFAH2 inh 72*, PAFAH1B3 inh 1, ZTA counter 6 and PAFAH2 confirm 38*.
Screening O=C(COC(=O)c1ccccc1)NCc1ccco1 returned PAFAH1B2 FP inh 1, rCAG RNA binder 6, PAFAH2 inh 13, PAFAH1B3 inh 5, EBNA-1 inh -2 and ZTA counter 5.

Assay outcomes (PubChem)
